Results taken from PubChem BioAssay (EPA / NIEHS).
Activity calls are given as the source filed them. The calls were made as follows: active = hit-call score of the fitted dose curve at least 0.9, where 1 is the maximum; inactive = score below 0.9.

Tests used:
[1] = read-out: Vascular cell adhesion molecule 1 (VCAM1), VCAM1 (gene 7412); assay: BSK_4H_VCAM1: BioMAP Diversity Plus: 4H Assay for Vascular cell adhesion molecule 1 (VCAM1) Biomarker Activity (AID 2283033); conditions: primary human endothelial cells (HUVEC); actives raise or lower the signal
Outline: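 HUVEC, 24 h post-dose; VCAM-1 by ELISA. Bidirectional curve fit vs DMSO baseline. Parallel SRB total-protein stain (0.1% SRB after 10% TCA fixation, 560 nm) for cytotoxicity.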

[2] = read-out: Interferon-gamma inducible Protein 10 (IP10), CXCL10 (gene 3627); assay: BSK_BE3C_IP10: BioMAP Diversity Plus: BE3C Assay for Interferon-gamma inducible Protein 10 (IP10) Biomarker Activity (AID 2283034); conditions: primary human bronchial epithelial cells; actives raise or lower the signal
Outline: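 ELISA readout of IP-10 in BE3C system: primary human bronchial epithelial cells, 24 h post-dosing; bidirectional curve fit vs DMSO baseline.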

[3] = read-out: Urokinase-type plasminogen activator receptor (uPAR), PLAUR (gene 5329); assay: BSK_BE3C_uPAR: BioMAP Diversity Plus: BE3C Assay for Urokinase-type plasminogen activator receptor (uPAR) Biomarker Activity (AID 2283039); conditions: primary human bronchial epithelial cells; actives raise or lower the signal
Outline: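 ELISA readout of uPAR on human lung primary bronchial epithelial cells, 24 h post-dosing. Bidirectional curve fit relative to DMSO vehicle baseline; gain or loss of signal both scored.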

[4] = read-out: Interleukin-6 (IL6), IL6 (gene 3569); assay: BSK_CASM3C_IL6: BioMAP Diversity Plus: CASM3C Assay for Interleukin-6 (IL6) Biomarker Activity for (AID 2283040); conditions: primary human coronary artery smooth muscle cells; actives raise or lower the signal
[5] = read-out: Macrophage colony-stimulating factor (MCSF), CSF1 (gene 1435); assay: BSK_CASM3C_MCSF: BioMAP Diversity Plus: CASM3C Assay for Macrophage colony-stimulating factor (MCSF) Biomarker Activity (AID 2283044); conditions: primary human coronary artery smooth muscle cells; actives raise or lower the signal;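 also: M-CSF protein amount quantified by ELISA after 24 h exposure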
[6] = read-out: Low-density lipoprotein receptor (LDLR), LDLR (gene 3949); assay: BSK_CASM3C_LDLR: BioMAP Diversity Plus: CASM3C Assay for Low-density lipoprotein receptor (LDLR) Biomarker Activity (AID 2283045); conditions: primary human coronary artery smooth muscle cells; actives raise or lower the signal;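 also: LDLR protein level on the cell surface quantified by ELISA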
[7] = read-out: Monocyte Chemoattractant Protein-1 (MCP1), CCL2 (gene 6347); assay: BSK_CASM3C_MCP1: BioMAP Diversity Plus: CASM3C Assay for Monocyte Chemoattractant Protein-1 (MCP1) Biomarker Activity (AID 2283046); conditions: primary human coronary artery smooth muscle cells; actives raise or lower the signal
[8] = BSK_CASM3C_Proliferation: Cell Proliferation Assessment in the BioMAP Diversity Plus: CASM3C Assay (AID 2283047); conditions: primary human coronary artery smooth muscle cells;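 also: sulforhodamine B total protein stain as relative cell number at 560 nm; sub-confluent cells exposed 48 h before staining; fitted both ways against DMSO so gain or loss of cell number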
[9] = BSK_CASM3C_SRB: Viability Assessment in the BioMAP Diversity Plus: CASM3C Assay (AID 2283050); conditions: primary human coronary artery smooth muscle cells;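 also: cells exposed to compound for 24 h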
[10] = read-out: Tissue Factor, F3 (gene 2152); assay: BSK_CASM3C_TissueFactor: BioMAP Diversity Plus: CASM3C Assay for Tissue Factor Biomarker Activity (AID 2283052); conditions: primary human coronary artery smooth muscle cells; actives raise or lower the signal;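 also: cell surface tissue factor protein level read by ELISA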
[11] = read-out: Interferon-gamma inducible Protein 10 (IP10), CXCL10 (gene 3627); assay: BSK_hDFCGF_IP10: BioMAP Diversity Plus: hDFCGF Assay for Interferon-gamma inducible Protein 10 (IP10) Biomarker Activity (AID 2283053); conditions: primary human foreskin fibroblasts; actives raise or lower the signal
Outline: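 ELISA read-out of IP-10 (CXCL10) from primary human skin fibroblasts, 24 h after compound addition. Gain or loss of signal versus DMSO baseline, bidirectional curve fitting.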

[12] = read-out: Vascular cell adhesion molecule 1 (VCAM1), VCAM1 (gene 7412); assay: BSK_CASM3C_VCAM1: BioMAP Diversity Plus: CASM3C Assay for Vascular cell adhesion molecule 1 (VCAM1) Biomarker Activity (AID 2283055); conditions: primary human coronary artery smooth muscle cells; actives raise or lower the signal;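 also: VCAM-1 protein level quantified by ELISA on the cells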
[13] = read-out: Epidermal growth factor receptor (EGFR), EGFR (gene 1956); assay: BSK_hDFCGF_EGFR: BioMAP Diversity Plus: hDFCGF Assay for Epidermal growth factor receptor (EGFR) Biomarker Activity (AID 2283057); conditions: primary human foreskin fibroblasts; actives raise or lower the signal
Outline: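 ELISA readout of EGFR on human dermal fibroblasts (primary foreskin cells), 24 h post-dosing; bidirectional curve fit vs DMSO baseline, gain or loss of signal scored.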

[14] = read-out: Interleukin-8 (IL8), CXCL8 (gene 3576); assay: BSK_hDFCGF_IL8: BioMAP Diversity Plus: hDFCGF Assay for Interleukin-8 (IL8) Biomarker Activity (AID 2283058); conditions: primary human foreskin fibroblasts; actives raise or lower the signal
Outline: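 Cells used are human skin primary fibroblasts. Chemical is added, cultures run 24 h, then IL-8 is quantified by ELISA, and gain or loss versus DMSO control is fitted in both directions.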

[15] = BSK_hDFCGF_Proliferation: Cell Proliferation Assessment in the BioMAP Diversity Plus: hDFCGF Assay (AID 2283059); conditions: primary human foreskin fibroblasts;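 also: curves fitted for both rise and fall of signal versus DMSO baseline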
Outline: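 Steps: dose primary human dermal fibroblasts (foreskin); […] fix in 10% TCA; stain with 0.1% SRB; read 560 nm; fit gain or loss of signal against DMSO.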

[16] = read-out: TIMP metallopeptidase inhibitor 1 (TIMP1), TIMP1 (gene 7076); assay: BSK_hDFCGF_TIMP1: BioMAP Diversity Plus: hDFCGF Assay for TIMP metallopeptidase inhibitor 1 (TIMP1) Biomarker Activity (AID 2283062); conditions: primary human foreskin fibroblasts; actives raise or lower the signal
Outline: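 Human skin fibroblasts (primary), hDFCGF system; compound exposure 24 h; TIMP-1 by ELISA; bidirectional fit vs DMSO negative control; overt cytotoxicity by SRB in parallel wells.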

[17] = read-out: Monokine induced gamma interferon (MIG), CXCL9 (gene 4283); assay: BSK_hDFCGF_MIG: BioMAP Diversity Plus: hDFCGF Assay for Monokine induced gamma interferon (MIG) Biomarker Activity (AID 2283063); conditions: primary human foreskin fibroblasts; actives raise or lower the signal
Outline: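 Chemicals were added to primary human foreskin fibroblast cultures, which were sampled 24 h later. MIG levels were then quantified by ELISA and responses fitted in both directions relative to DMSO.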

[18] = read-out: Matrix Metallopeptidase 1 (MMP1), MMP1 (gene 4312); assay: BSK_hDFCGF_MMP1: BioMAP Diversity Plus: hDFCGF Assay for Matrix Metallopeptidase 1 (MMP1) Biomarker Activity (AID 2283064); conditions: primary human foreskin fibroblasts; actives raise or lower the signal
Outline: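 MMP1 levels quantified by ELISA 24 h after dosing human dermal fibroblast cultures, with parallel SRB total-protein staining for overt cytotoxicity. Data fitted in both directions against DMSO baseline.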

[19] = read-out: Plasminogen activator inhibitor-1 (PAI1), SERPINE1 (gene 5054); assay: BSK_hDFCGF_PAI1: BioMAP Diversity Plus: hDFCGF Assay for Plasminogen activator inhibitor-1 (PAI1) Biomarker Activity (AID 2283066); conditions: primary human foreskin fibroblasts; actives raise or lower the signal
Outline: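 ELISA readout of PAI-1 from primary human skin fibroblast cultures, 24 h after compound addition. Gain or loss of signal was fitted bidirectionally against DMSO baseline.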

[20] = read-out: Interferon-gamma inducible Protein 10 (IP10), CXCL10 (gene 3627); assay: BSK_KF3CT_IP10: BioMAP Diversity Plus: KF3CT Assay for Interferon-gamma inducible Protein 10 (IP10) Biomarker Activity (AID 2283068); conditions: primary human keratinocytes with fibroblasts; actives raise or lower the signal
Outline: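 KF3CT co-culture (keratinocytes + foreskin fibroblasts), 24 h compound, IP-10 by ELISA; bidirectional fit vs DMSO baseline.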

Measured: AC50

O=S(=O)(c1ccccc1)c1ccccc1
inactive: all assays above

CC(C)CCCCCCCOP(=O)(Oc1ccccc1)Oc1ccccc1
active: [1] 25.1 µM | [2] 28 µM | [5] 0.173 µM | [6] 6.45 µM | [9] 20 µM | [11] 9.26 µM | [13] 3.97 µM | [14] 25.7 µM | [15] 3.16 µM | [16] 12.8 µM | [17] 11 µM | [18] 20 µM | [19] 8.46 µM | [20] 30.3 µM
inactive: [3] | [4] | [7] | [8] | [10] | [12]

CC(C)(C)C(=O)CCl
active: [1] 25.7 µM | [5] 0.65 µM | [8] 20 µM | [12] 11.7 µM | [19] 0.405 µM
inactive: all other assays above

C=CCN(CC=C)C(=O)C(Cl)Cl
inactive: all assays above

O=C(CCl)c1ccccc1
active: [1] 3.54 µM | [2] 29.9 µM | [4] 12.7 µM | [5] 12.9 µM | [6] 33 µM | [7] 12.5 µM | [8] 2.44 µM | [9] 12.2 µM | [11] 4.64 µM | [12] 7.45 µM | [14] 7.52 µM | [15] 1.4 µM | [16] 5.12 µM | [17] 6.78 µM | [18] 9.79 µM | [19] 6.44 µM | [20] 13.8 µM
inactive: [3] | [10] | [13]

CC(C)(c1cc(Cl)c(O)c(Cl)c1)c1cc(Cl)c(O)c(Cl)c1
inactive: [13]
active: [1] 30.1 µM | [2] 7.58 µM | [3] 5.31 µM | [4] 36.4 µM | [5] 20 µM | [7] 32.6 µM | [8] 32.6 µM | [9] 31.6 µM | [10] 10.9 µM | [11] 11.5 µM | [12] 20 µM | [14] 28.5 µM | [15] 7.69 µM | [16] 11 µM | [17] 14.8 µM | [18] 11.1 µM | [19] 6.66 µM | [20] 7.37 µM

O=P1(NCCCl)OCCCN1CCCl (centres undefined)
inactive: all assays above

O=[N+]([O-])C=Cc1ccccc1
inactive: [13]
active: [1] 11.5 µM | [2] 2.48 µM | [3] 5.37 µM | [4] 31.3 µM | [5] 20 µM | [6] 25.7 µM | [7] 27.6 µM | [8] 10.9 µM | [9] 20 µM | [10] 20 µM | [11] 2.63 µM | [12] 8.66 µM | [14] 4.35 µM | [15] 0.596 µM | [16] 13 µM | [17] 2.4 µM | [18] 3.96 µM | [19] 4.03 µM | [20] 6.18 µM

O=C1C(Cl)=C(Cl)C(=O)C(Cl)=C1Cl
inactive: [6] | [13]
active: [1] 13.5 µM | [2] 33.2 µM | [3] 29.2 µM | [4] 20 µM | [5] 20 µM | [7] 20 µM | [8] 5.78 µM | [9] 20 µM | [10] 6.19 µM | [11] 20 µM | [12] 15.3 µM | [14] 28.8 µM | [15] 1.63 µM | [16] 12.5 µM | [17] 31.4 µM | [18] 26.8 µM | [19] 27.1 µM | [20] 23.7 µM

CCCCCCCCCCCC#N
active: [1] 20.6 µM | [9] 29.3 µM | [11] 28.8 µM | [12] 20.6 µM | [15] 10.1 µM | [16] 33 µM | [17] 29.7 µM | [18] 37.7 µM | [19] 31.8 µM
inactive: all other assays above

CCCOC(=O)c1ccccc1C(=O)OCCC
inactive: all assays above

COCC(=O)N(c1c(C)cccc1C)N1CCOC1=O
inactive: all assays above

CC(C)CCCCCCCOC(=O)c1ccccc1C(=O)OCCCCCCCC(C)C
inactive: all assays above

c1ccc(Nc2ccc3ccccc3c2)cc1
active: [1] 29.5 µM | [2] 20 µM | [5] 20 µM | [8] 31.7 µM | [11] 36.2 µM | [15] 34.9 µM | [16] 31.5 µM | [18] 33.3 µM | [19] 29.3 µM | [20] 36.3 µM
inactive: [3] | [4] | [6] | [7] | [9] | [10] | [12] | [13] | [14] | [17]

CNC(=O)Oc1cc(C)c(SC)c(C)c1
active: [1] 20 µM | [5] 13.3 µM | [6] 7.52 µM | [8] 20 µM | [9] 10.1 µM | [10] 8.16 µM | [12] 20 µM
inactive: all other assays above
